# Source: ChEMBL document CHEMBL3988442, “University of Dundee, Small-Polar-MMV Screening Library” (2021)
# Molecular target: T1, Methionyl-tRNA synthetase, putative (Leishmania donovani (strain BPK282A1)) (UniProt E9BF75)
# T1 sequence (whole entry): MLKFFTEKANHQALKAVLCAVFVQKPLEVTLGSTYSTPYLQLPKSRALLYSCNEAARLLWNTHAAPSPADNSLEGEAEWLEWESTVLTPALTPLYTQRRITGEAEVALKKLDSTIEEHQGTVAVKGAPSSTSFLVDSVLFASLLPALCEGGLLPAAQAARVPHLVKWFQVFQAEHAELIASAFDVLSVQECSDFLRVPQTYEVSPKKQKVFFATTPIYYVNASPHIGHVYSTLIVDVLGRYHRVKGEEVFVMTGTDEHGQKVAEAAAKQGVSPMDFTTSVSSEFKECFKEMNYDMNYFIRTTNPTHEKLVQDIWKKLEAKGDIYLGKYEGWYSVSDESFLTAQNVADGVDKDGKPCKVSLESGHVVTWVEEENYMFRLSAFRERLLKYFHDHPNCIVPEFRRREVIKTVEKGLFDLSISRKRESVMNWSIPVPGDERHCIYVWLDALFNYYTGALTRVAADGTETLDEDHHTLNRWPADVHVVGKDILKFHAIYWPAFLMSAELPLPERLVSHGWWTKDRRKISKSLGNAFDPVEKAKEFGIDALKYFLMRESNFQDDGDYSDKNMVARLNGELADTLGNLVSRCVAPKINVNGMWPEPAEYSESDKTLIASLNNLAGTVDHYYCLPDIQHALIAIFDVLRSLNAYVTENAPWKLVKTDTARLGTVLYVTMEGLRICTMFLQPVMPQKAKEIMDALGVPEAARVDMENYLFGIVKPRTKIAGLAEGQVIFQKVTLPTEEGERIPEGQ
# Assay: Leishmania donovani Methionine tRNA synthetase (LdMetRS):v7. Dose response assay
# Format: functional
# Set-up: conc 80 nM, time 150 minutes
compound,measurement,setting,value
NCC1Cc2cc(-c3nccc(N4CCC(O)CC4)n3)cc(F)c2O1 (centres undefined),PXC50,"BOTTOM 4.57074024, HILLSLOPE 1.301030074, MAX_EFFECT 74.63768116, TOP 104.4144526",4.29
same,PXC50,"BOTTOM 7.212229631, HILLSLOPE 1.389029539, MAX_EFFECT 78.85304659, TOP 100.0",4.36
same,PXC50,"BOTTOM 8.369250909, HILLSLOPE 1.751405643, MAX_EFFECT 88.77887789, TOP 100.0",4.37
COc1ccc(Oc2nccc3occc23)cc1CN1CCCC1,PXC50,"BOTTOM 5.268776127, HILLSLOPE 1.354854137, MAX_EFFECT 57.61821366, TOP 100.0",4.06
same,PXC50,"BOTTOM -7.168939731, HILLSLOPE 0.901042745, MAX_EFFECT 51.70068027, TOP 100.0",4.08
same,PXC50,"BOTTOM -7.793188509, HILLSLOPE 1.286586052, MAX_EFFECT 52.89855072, TOP 100.0",4.09
Cn1ncc2c(NC3CCOCC3)nc(Nc3ccc(F)c(F)c3)nc21,PXC50,"BOTTOM 5.374646893, HILLSLOPE 1.78968519, MAX_EFFECT 52.27272727, TOP 55.59803221",4.65
same,PXC50,"BOTTOM 9.100238565, HILLSLOPE 1.237667708, MAX_EFFECT 69.82591876, TOP 73.93326352",5.4
same,PXC50,MAX_EFFECT 40.52863436,< 4
COC1CCCCC1Nc1nc(Nc2ccc(F)c(F)c2)nc2c1cnn2C (centres undefined),PXC50,"BOTTOM 6.09090205, HILLSLOPE 1.180798676, MAX_EFFECT 57.89473684, TOP 61.13511107",4.92
same,PXC50,MAX_EFFECT 49.43396226,< 4
same,PXC50,MAX_EFFECT 49.87277354,< 4
CC(C)Nc1nc(Nc2ccc(F)c(F)c2)nc2c1cnn2C,PXC50,"BOTTOM 6.912856457, HILLSLOPE 1.265127605, MAX_EFFECT 60.96491228, TOP 58.85327881",5.32
same,PXC50,"BOTTOM 8.026516696, HILLSLOPE 1.466204418, MAX_EFFECT 55.47073791, TOP 58.34935066",5.27
same,PXC50,"BOTTOM 8.495247693, HILLSLOPE 1.610767227, MAX_EFFECT 62.64150943, TOP 64.37148882",5.22
Cc1nc(CN(C)CC2CCCN2c2cccnn2)nc2ccccc12 (centres undefined),PXC50,"BOTTOM 6.94309251, HILLSLOPE 1.363298468, MAX_EFFECT 83.49834983, TOP 100.0",4.46
same,PXC50,"BOTTOM 8.751319867, HILLSLOPE 2.615595336, MAX_EFFECT 78.85304659, TOP 100.0",4.21
same,PXC50,"BOTTOM -1.910835363, HILLSLOPE 2.399208882, MAX_EFFECT 79.71014493, TOP 90.01694606",4.37
Cn1ncc2c(N3CCCCC3)nc(Nc3ccc(F)c(F)c3)nc21,PXC50,"BOTTOM 9.784183065, HILLSLOPE 1.295074552, MAX_EFFECT 52.03094778, TOP 54.78178501",5.24
same,PXC50,MAX_EFFECT 30.83700441,< 4
same,PXC50,MAX_EFFECT 34.09090909,< 4
Cn1ncc2c(NC3CCCCC3O)nc(Nc3ccc(F)c(F)c3)nc21 (centres undefined),PXC50,"BOTTOM -1.097292769, HILLSLOPE 1.183920675, MAX_EFFECT 57.48218527, TOP 58.96974935",5.31
same,PXC50,"BOTTOM -1.326166196, HILLSLOPE 1.398612708, MAX_EFFECT 60.37735849, TOP 61.95804926",5.4
same,PXC50,"BOTTOM -2.072986449, HILLSLOPE 1.170002512, MAX_EFFECT 60.08583691, TOP 62.14142479",5.35
OCCCNc1nccc(Nc2cccc(F)c2)n1,PXC50,MAX_EFFECT 2.056074766,< 4
same,PXC50,MAX_EFFECT 11.40142518,< 4
same,PXC50,MAX_EFFECT 18.45493562,< 4
Cn1ncc2c(NCCO)nc(Nc3cccc(S(N)(=O)=O)c3)nc21,PXC50,MAX_EFFECT 2.127659574,< 4
same,PXC50,MAX_EFFECT 6.392694064,< 4
same,PXC50,MAX_EFFECT 11.50943396,< 4
O=S(=O)(NCCSc1nccn1C1CC1)c1ccccc1,PXC50,MAX_EFFECT 2.721088435,< 4
same,PXC50,MAX_EFFECT 2.898550725,< 4
same,PXC50,MAX_EFFECT 8.23117338,< 4
CNS(=O)(=O)c1cccnc1Nc1cccc(C(F)(F)F)c1,PXC50,MAX_EFFECT 3.524229075,< 4
same,PXC50,MAX_EFFECT 5.165289256,< 4
same,PXC50,MAX_EFFECT 6.451612903,< 4
Cn1ncc2c(Nc3ccc(F)c(F)c3)nc(Nc3ccc(F)c(F)c3)nc21,PXC50,MAX_EFFECT 4.405286344,< 4
same,PXC50,MAX_EFFECT 13.01652893,< 4
same,PXC50,MAX_EFFECT 15.66731141,< 4
O=S(=O)(NCCO)c1cccnc1Nc1cccc(C(F)(F)F)c1,PXC50,MAX_EFFECT 4.933586338,< 4
same,PXC50,MAX_EFFECT 12.19008264,< 4
same,PXC50,MAX_EFFECT 16.29955947,< 4
NS(=O)(=O)c1cc(C(=O)O)cnc1Nc1cccc(C(F)(F)F)c1,PXC50,MAX_EFFECT 5.660377358,< 4
same,PXC50,MAX_EFFECT 10.0877193,< 4
same,PXC50,MAX_EFFECT 16.28498728,< 4
NC(=O)c1cccnc1Nc1cccc(S(N)(=O)=O)c1,PXC50,MAX_EFFECT 5.69259962,< 4
same,PXC50,MAX_EFFECT 12.33480176,< 4
same,PXC50,MAX_EFFECT 15.08264463,< 4
CNS(=O)(=O)CCNc1nc(NCCO)c2cnn(C)c2n1,PXC50,MAX_EFFECT 5.780346821,< 4
same,PXC50,MAX_EFFECT 6.392694064,< 4
same,PXC50,MAX_EFFECT 15.28301887,< 4
Cn1ncc2c(NCCO)nc(NCCS(C)(=O)=O)nc21,PXC50,MAX_EFFECT 5.936073059,< 4
same,PXC50,MAX_EFFECT 10.75471698,< 4
same,PXC50,MAX_EFFECT 32.3699422,< 4
